The source made the active and inactive calls. The call rests on the fitted dose curve; in most records, active means well fitted activation curve with a large enough effect; inconclusive means small, poorly fitted or top-dose-only effect; inactive means flat fitted curve, though single readings scatter.
assay: Cellular Toxicity (caspase-3) HepG2 (AID 654); conditions: HepG2 caspase-3 activation, luminescence, 0% = DMSO only, 100% = tamoxifen; series mostly up to 92.2 µM;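 further: cells exposed to compound for 16 hours before reading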
From the text: NIH Chemical Genomics Center [NCGC]
NIH Molecular Libraries Screening Centers Network [MLSCN]
National Institutes of Environmental Health Sciences [NIEHS]
National Toxicology Program [NTP]
We have developed a 1536-well cell-based assay for quantitative high throughput screening (qHTS) against a number of cell lines to determine in vitro caspase 3/7 of small molecules. This particular assay uses the HepG2 cell line which is derived from human hepatocellular carcinoma.
NCGC Assay Protocol Summary:
The Caspase-Glo 3/7 assay (Promega) is a homogeneous method to measure caspase-3 and caspase-7 activities in cultured cells. The quantitation of caspase 3/7 activity is based on the cleavage of a peptide-aminoluciferin substrate. After caspase cleaves the substrate the free aminoluciferin is liberated and serves as the substrate of luciferase, which generates the light. The luminescent signal is proportional to amount of caspase 3/7 activity present.
Using the Caspase-Glo 3/7 assay, the amount of caspase 3/7 activity was measured in the HepG2 cell line with complete culture medium following compound treatment for 16 hours. The assay was performed in opaque white 1536-well plates. In the screen, tamoxifen and doxorubicin were used as positive controls. Library compounds were measured for their ability to cause the activation of caspase 3/7 in the cell line, as reflected by an increase in luminescence signal, in a concentration-dependent manner. Data were normalized to the controls for basal activity (DMSO only) and 100% stimulation (100 uM tamoxifen). AC50 values were determined from concentration-response data modeled with the standard Hill equation.
qHTS protocol for caspase 3/7 assay in HepG2 cells
[Step] [Parameter] [Value] [Description]
1. Reagent; 5 uL; 1500 HepG2 cells/well
2. Time; 5 hr; 37 °C incubation
4. Controls; 23 nL; Tamoxifen 0.23 uM to 100 uM & Doxorubicin 7.0 pM to 100 uM
5. Time; 16 hr; 37 °C incubation
6. Reagent; 5 uL; Caspase-Glo 3/7 reagent
7. Time; 20 min; Room Temperature
8. Detection; Luminescence; Viewlux plate reader
Keywords: caspase 3/7, apoptosis, HepG2 cell line, luminescence, NTPHTS, NTPHTS_NCGC, NIEHS, EPA, DSSTox, MLSMR, MLSCN, NIH Roadmap, qHTS, NCGC

Structure (SMILES)	outcome
O=C1C(Cl)=C(Cl)C(=O)C(Cl)=C1Cl	inactive
Brc1ccccc1	inactive
ClC(Cl)=C(Cl)Cl	inactive
ClC1=C(Cl)C2(Cl)C3C4C=CC(C4)C3C1(Cl)C2(Cl)Cl (stereo not given)	inactive
[O-][Br+2]([O-])O	inactive
C=CC(=C)C	inactive
C=CC(N)=O	inactive
c1ccc(-c2ccccc2)cc1	inactive
CC(Cl)Cl	inactive
Cc1cccc([N+](=O)[O-])c1	inactive
CCc1cccc(CC)c1N(COC)C(=O)CCl	inactive
Nc1ccc(Br)cc1	inactive
C=CCOC(=O)c1ccccc1N	inactive
O=S1OCC2C(CO1)C1(Cl)C(Cl)=C(Cl)C2(Cl)C1(Cl)Cl (stereo not given)	inactive
CCCC(=O)Cl	inactive
CNC(=O)O/N=C/C(C)(C)SC	inactive
C[N+](C)(C)Cc1ccccc1	inactive
Cc1ccc(O)c(C)c1	inactive
COP(=S)(OC)Oc1ccc([N+](=O)[O-])cc1	inactive
COC(=O)NC(=S)Nc1ccccc1NC(=S)NC(=O)OC	inactive

Structure (SMILES)	outcome
C=C(Cl)Cl	inactive
C/C=C/c1ccc2c(c1)OCO2	inactive
ClC(Cl)=C(c1ccc(Cl)cc1)c1ccc(Cl)cc1	inactive
Nc1c(Cl)c(Cl)nc(C(=O)O)c1Cl	inactive
O=C=NC1CCCCC1	inactive
Clc1ccc2ccccc2c1	inactive
Oc1ccc(Cl)cc1Cl	inactive
CC(O)CCl (stereo not given)	inactive
CCCOC(=O)c1ccccc1C(=O)OCCC	inactive
ClC(Cl)(Cl)c1ccccc1	inactive
COc1ccc(N)cc1	inactive
CN=C=S	inactive
N#CCCCl	inactive
c1nc[nH]n1	inactive
Clc1cccc(C(Cl)(Cl)Cl)n1	inactive
CCNc1nc(Cl)nc(NC(C)C)n1	inactive
C=CCOC(C)=O	inactive
C=CCc1ccc2c(c1)OCO2	inactive
Cc1ccc2ccccc2c1	inactive
CCOCN(C(=O)CCl)c1c(C)cccc1CC	inactive

— PubChem BioAssay (NCATS)
